We go through 7 sequences from the supplement of paper PMC6555819.

Holding throughout (test): PBM binding z-score (relative to random genomic background probes); higher = stronger binding; sequences stand for … in GC…GCGATTGACAGCGTAGAATGAAGG
Assay [1] concerns FXR:RXRa (NR concentration 270 nM, RXRa partner concentration 90 nM). The gist of the method: (§1)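 Each nuclear receptor dimer, without ligand, was incubated for 1 h on custom Agilent 4×180K protein-binding microarrays. Binding was detected with antibodies against each partner (one per run), and scanned fluorescence was regression-normalized. The binding z-scores are referenced to random human genomic background probes.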

Assay [2] relates to LXRa:RXRa (NR concentration 270 nM, RXRa partner concentration 90 nM). In a few lines:
as §1

The test system of assay [3] is LXRa homodimer (NR concentration 270 nM). The gist of the method: as §1
Assay [4] deals with LXRb:RXRa (NR concentration 270 nM, RXRa partner concentration 90 nM). The gist of the method:
as §1

Assay [5] concerns LXRb homodimer (NR concentration 270 nM). In a few lines:
as §1

Assay [6] concerns PPARa:RXRa (NR concentration 270 nM, RXRa partner concentration 90 nM). In a few lines:
as §1

The subject of assay [7] is PPARg:RXRa (NR concentration 180 nM, RXRa partner concentration 90 nM). The gist of the method:
as §1

Assay [8] relates to PPARg:RXRa 270nM:90nM, anti-RXR (NR concentration 270 nM, RXRa partner concentration 90 nM). The gist of the method: as §1
Assay [9] concerns PPARg:RXRa 30nM:10nM, anti-RXR (NR concentration 30 nM, RXRa partner concentration 10 nM). The gist of the method:
as §1

Assay [10] relates to PPARg:RXRa 90nM:30nM, anti-RXR (NR concentration 90 nM, RXRa partner concentration 30 nM). The gist of the method: as §1
In assay [11] the test system is PPARg:RXRa DBDmut IVT, anti-RXR (DBD mutation: RXRa K156A/R161A, NR concentration 270 nM, RXRa partner concentration 90 nM). The gist of the method: as §1
In assay [12] the test system is PPARg:RXRa IVT, anti-PPARg (NR concentration 270 nM, RXRa partner concentration 90 nM). The gist of the method:
as §1

For assay [13], the system named is PPARg DBDmut:RXRa IVT, anti-PPARg (DBD mutation: PPARg1 K132A/R137A, NR concentration 270 nM, RXRa partner concentration 90 nM). In a few lines:
as §1

The subject of assay [14] is PPARg DBDmut IVT, anti-PPARg (DBD mutation: PPARg1 K132A/R137A, NR concentration 270 nM). The gist of the method:
as §1

Assay [15] deals with PPARg homodimer (NR concentration 180 nM). The gist of the method:
as §1

Assay [16] has as its system PXR:RXRa (NR concentration 270 nM, RXRa partner concentration 90 nM). In a few lines:
as §1

Assay [17] has as its system PXR homodimer (NR concentration 270 nM). The gist of the method:
as §1

In assay [18] the test system is RARa:RXR (NR concentration 270 nM, RXRa partner concentration 90 nM). The gist of the method:
as §1

The subject of assay [19] is RARa homodimer (NR concentration 270 nM). In a few lines: as §1
Assay [20] concerns RARb:RXRa (NR concentration 270 nM, RXRa partner concentration 90 nM). In a few lines: as §1

Turning to CCTACTGGGCCACGAAAGGTCATTGGTTCAGTGA, the PBM binding z-score stood at 3.88 in assay [1]; 5.26 in assay [2]; 5.57 in [3]; 4.37 in [4]; 0.215 in assay [5]; 4.79 in assay [6]. In addition, the PBM binding z-score was found to be 4.66 in assay [7]; 4.86 in [8]; 2.43 in assay [9]; 4.48 in assay [10]; 5.54 in assay [11]; 5.88 in [12]. Besides, the PBM binding z-score is -0.165 in [13]; -0.319 in assay [14]; 3.95 in [15]; 5.47 in assay [16]; 3.04 in assay [17]; 5.74 in assay [18]. In addition, the PBM binding z-score in [19] came out at 0.693; in [20], 3.96.
On to GCTTACGGGTCAAAGGGTATAGCATGAATAGAAT, for which the PBM binding z-score in assay [1] stood at 6.94; in [2], 4.45; in assay [3], 0.132; in assay [4] it was 4.28; in [5], 0.557; in assay [6], 6.21. The PBM binding z-score in assay [7] was found to be 9; in assay [8], 7.96; in assay [9], 7.14; in assay [10], 8.29; in [11], 4.35; in assay [12], 5.08. Also, the PBM binding z-score in assay [13] turned out to be 1.19; in assay [14] it was 2.3; in assay [15] it was 2.55; in assay [16] it was 4.16; in [17], 0.626; in assay [18] it was 5.66. The PBM binding z-score in assay [19] worked out at 0.592; in assay [20] it was 4.09.
Take TCATATAGGTAAAAGATGAAAGTCGGTGTGGTAA: the PBM binding z-score in [1] was 0.736; in [2], 1.17; in [3], -0.031; in assay [4], 1.03; in assay [5], 0.134; in assay [6], 2.6. For the same sequence, the PBM binding z-score stood at 3.49 in assay [7]; 4.9 in assay [8]; 5.17 in assay [9]; 5.29 in assay [10]; 4 in [11]; 2.54 in assay [12]. In addition, the PBM binding z-score in assay [13] was found to be 1.07; in assay [14] it was 0.573; in assay [15], 0.893; in assay [16], 0.672; in [17] it was 0.283; in assay [18] it was 1.08. The values for the PBM binding z-score in assay [19] and in assay [20] were 1.1 and 0.338, respectively.
Take GGAACGAGGGCAAGTTGATAGTAGAGTTTGATGG: the PBM binding z-score in assay [1] is 0.866; in assay [2], 0.53; in assay [3], -0.29; in assay [4], 0.413; in [5], -0.108; in assay [6] it was 1.74. Further, the PBM binding z-score amounted to 1.01 in assay [7]; 0.848 in [8]; 0.216 in [9]; 0.579 in assay [10]; 3.65 in assay [11]; 2.79 in assay [12]. Also, the PBM binding z-score is 0.241 in assay [13]; -0.486 in assay [14]; 0.584 in [15]; 0.965 in assay [16]; 1.17 in assay [17]; 0.509 in assay [18]. Besides, the PBM binding z-score in assay [19] was 0.408; in [20] it was 2.76.
In the case of CTCGAAAGGTCGGTCGAGGTGAGTATACGGATAA, the PBM binding z-score was 2.43 in [1]; 1.82 in assay [2]; -0.49 in [3]; 1.29 in assay [4]; -0.496 in assay [5]; 2.75 in assay [6]. The PBM binding z-score came out at 0.678 in assay [7]; 1.5 in assay [8]; 0.401 in assay [9]; 0.892 in [10]; 0.299 in assay [11]; 1.21 in assay [12]. The PBM binding z-score in assay [13] was 0.0612; in [14], -0.418; in assay [15], 0.551; in assay [16], 3.08; in assay [17], -0.312; in [18], 2.59. The PBM binding z-score in [19] is -0.801; in assay [20], 3.2.
Take TCGAGTAGGTTGCCAATGGGGCATTCAGCTTTCT: the PBM binding z-score in assay [1] was -0.454; in [2] it was -0.408; in [3] it was -0.785; in [4] it was -0.313; in assay [5] it was -0.788; in assay [6], -0.0635. Also, the PBM binding z-score in assay [7] was -0.86; in assay [8] it was 0.227; in assay [9] it was 0.337; in [10], 0.314; in assay [11], 0.771; in assay [12], 0.26. In addition, the PBM binding z-score is -0.582 in assay [13]; -1.2 in [14]; -1.09 in [15]; -0.544 in assay [16]; -1.13 in assay [17]; -0.717 in assay [18]. Moreover, the PBM binding z-score was -1.42 in [19] and -0.201 in assay [20].
For the sequence CAAACTAGGTCAAGGTCAAGGTCGGTTTGTGCCA, the PBM binding z-score in [1] was found to be 6.47; in assay [2], 5.41; in assay [3], 3.72; in [4], 4.28; in [5] it was 0.954; in assay [6] it was 6. The PBM binding z-score in assay [7] stood at 9.57; in [8] it was 7.87; in assay [9] it was 6.34; in assay [10], 8.36; in assay [11], 8.6; in [12] it was 8.73. Further, the PBM binding z-score in assay [13] was 2.59; in assay [14], 1.56; in assay [15], 5.52; in assay [16], 5.33; in [17], 2.34; in [18] it was 5.61. The PBM binding z-score turned out to be 2.92 in assay [19] and 5.2 in [20].
